Laboratory results from the supplement of paper PMC10849652.
The full data set covers some 7,900 targets. This sample favours those with a hit. About 0.6% of all pairs of compound and target were hits.

Key:
Assay in all cases: log2 fold change, soluble protein after heating vs DMSO (PISA); higher = thermal stabilisation; K562 cells, 10 uM, 30 min; active = over 0.2 and 3.5 SD of the protein, either way, in both replicates (recomputed)
erlotinib = compound: C#Cc1cccc(Nc2ncnc3cc(OCCOC)c(OCCOC)cc23)c1 [erlotinib]
Method in brief: (§1)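 K562 cells at 2×10^6 cells/mL were exposed to 10 μM compound for 30 min, then aliquots were heated for 3 min across 48°C-58°C, pooled, and extracted in PBS containing 0.5% NP-40 at 4°C. The supernatant after 21,000xg for 90 min was taken as soluble protein and measured by TMTpro 16plex LC-MS/MS with channel sums equalised. Thermal stability is reported relative to control samples, with values from duplicates. Fold changes are given on a log2 scale.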

[1] = compound: C/C(=N\NC(=O)C1=CC(=CC=C1)S(=O)(=O)N2CCOCC2)/C3=C(C=CC(=C3)Cl)O
Method in brief: as §1

[2] = compound: C1=CC(=C(C=C1Cl)C2=NC3=NC=CN=C3C(=N2)NC4=CC=NC=C4)F
Method in brief: as §1

[3] = compound: C1=CC(=CC=C1C2=NC3=C(N2)C=C(C=C3)C(=O)N)OC4=CC=C(C=C4)Cl
Method in brief: as §1

[4] = compound: C1=CC2=C(C=CC(=C2)/C=C\3/C(=O)NC(=NCC4=CC=CS4)S3)N=C1
Method in brief: as §1

[5] = compound: C1=CC2=NC=CN=C2C=C1/C=C/3\C(=O)NC(=O)S3
Method in brief: as §1

[6] = compound: C1=CC=C(C=C1)C2=NC(=C(N2)C3=CC=NC=C3)C4=CC(=C(C=C4)Cl)O
Method in brief: as §1

[7] = compound: C1=CC=C2C(=C1)C3=NNC4=CC=CC(=C43)C2=O
Method in brief: as §1

[8] = compound: C1CCN(C1)C(=O)NC2=CC=CC(=C2)NC3=NC=C(C(=N3)NCCC4=CN=CN4)Br
Method in brief: as §1

[9] = compound: C1CN(CCC1(CC2=CC=C(C=C2)Cl)N)C3=NC=NC4=C3C=CN4
Method in brief: as §1

IRAK-1-4 Inhibitor I = compound: C1COCCN1CCN2C3=CC=CC=C3N=C2NC(=O)C4=CC(=CC=C4)[N+](=O)[O-] [IRAK-1-4 Inhibitor I]
Method in brief: as §1

ibrutinib = compound: C=CC(=O)N1CCC[C@@H](n2nc(-c3ccc(Oc4ccccc4)cc3)c3c(N)ncnc32)C1 [ibrutinib]
Method in brief: as §1

[10] = compound: CC(=O)c1cnc2ccc(-c3cc(Cl)c(O)c(Cl)c3)nc2c1N[C@H]1CC[C@H](CN(C)C)CC1
Method in brief: as §1

ralimetinib = compound: CC(C)(C)Cn1c(N)nc2ccc(-c3[nH]c(C(C)(C)C)nc3-c3ccc(F)cc3)nc21 [ralimetinib]
Method in brief: as §1

[11] = compound: CC(C)(O)CC(=O)NCCn1ccc2ncnc(Nc3ccc(Oc4cccc(C(F)(F)F)c4)c(Cl)c3)c21
Method in brief: as §1

[12] = compound: CC(C)C1=C2N=C(C=C(N2N=C1)NCC3=CC=CC=C3)NCCCCCCN
Method in brief: as §1

[13] = compound: CC(C)C[C@@H](C=O)NC(=O)[C@H](CC(C)C)NC(=O)[C@H](CC(C)C)NC(=O)OCc1ccccc1
Method in brief: as §1

pinometostat = compound: CC(C)N(C[C@H]1O[C@@H](n2cnc3c(N)ncnc32)[C@H](O)[C@@H]1O)[C@H]1C[C@@H](CCc2nc3cc(C(C)(C)C)ccc3[nH]2)C1 [pinometostat]
Method in brief: as §1

[14] = compound: CC1=C(C(CC(=O)N1)C2=CC=C(C=C2)C(F)(F)F)C(=O)NC3=C(C=C4C(=C3)C=NN4)F
Method in brief: as §1

[15] = compound: CC1=C(C2=C(C=C1)C(=O)C3=CC=CC=C3N2CCCN)C
Method in brief: as §1

Measured: log2 fold change

CSNK2A1 (UniProt P68400)
inactive: erlotinib -0.03 | [1] -0.011 | [2] 0.006 | [3] 0.024 | [4] 0.139 | [6] -0.041 | [7] 0.094 | [8] -0.003 | [9] -0.013 | IRAK-1-4 Inhibitor I 0.022 | ibrutinib 0.029 | ralimetinib -0.082 | [11] 0.006 | [12] -0.064 | [13] -0.021 | pinometostat 0.103 | [14] 0.004 | [15] 0.159
active: [5] 0.296 | [10] 0.245

COX20 isoform 2 (UniProt Q5RI15)
Chain of UniProt Q5RI15 (Q5RI15 whole entry, looked up): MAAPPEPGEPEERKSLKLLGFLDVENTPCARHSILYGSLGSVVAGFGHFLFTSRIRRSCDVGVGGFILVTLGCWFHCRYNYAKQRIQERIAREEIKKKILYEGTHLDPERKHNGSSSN
inactive: erlotinib 0.037 | [1] 0.013 | [2] 0.072 | [3] 0.008 | [4] 0.057 | [5] 0.016 | [6] -0.092 | [7] -0.061 | [8] 0 | [9] 0.03 | IRAK-1-4 Inhibitor I -0.019 | ibrutinib 0.043 | [10] -0.022 | ralimetinib -0.055 | [11] 0.016 | [12] 0.006 | [13] 0 | pinometostat -0.018 | [14] -0.018 | [15] 0.019

CETN2 (UniProt P41208)
Chain of UniProt P41208 (P41208 whole entry, looked up): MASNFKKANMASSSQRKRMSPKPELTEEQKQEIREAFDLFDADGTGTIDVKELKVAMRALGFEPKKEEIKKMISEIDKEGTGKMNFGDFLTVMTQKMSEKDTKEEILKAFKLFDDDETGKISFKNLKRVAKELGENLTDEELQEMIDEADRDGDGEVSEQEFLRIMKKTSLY
inactive: erlotinib 0.121 | [1] -0.015 | [2] -0.002 | [3] 0.017 | [4] -0.058 | [5] 0.03 | [6] -0.058 | [7] -0.113 | [8] 0.039 | [9] 0.049 | IRAK-1-4 Inhibitor I -0.067 | ibrutinib 0.006 | [10] -0.019 | ralimetinib -0.012 | [11] 0.074 | [12] 0.17 | [13] 0.043 | pinometostat 0.011 | [14] 0.075 | [15] -0.045

CDC42BPB (UniProt Q9Y5S2)
inactive: erlotinib -0.005 | [1] 0.221 | [2] -0.071 | [3] 0.069 | [4] -0.047 | [5] 0.027 | [6] -0.024 | [7] 0.04 | [8] 0.017 | [9] -0.221 | IRAK-1-4 Inhibitor I -0.022 | ibrutinib -0.167 | ralimetinib 0.124 | [11] 0.023 | [12] -0.063 | [13] -0.009 | pinometostat 0.267 | [14] -0.038 | [15] 0.023
active: [10] -0.637

COX5B (UniProt P10606)
Chain of UniProt P10606 (P10606 whole entry, looked up): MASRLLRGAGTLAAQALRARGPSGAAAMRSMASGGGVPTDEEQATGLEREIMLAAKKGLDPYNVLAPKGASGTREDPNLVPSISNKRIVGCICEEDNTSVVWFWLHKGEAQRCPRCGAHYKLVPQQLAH
active: [12] 0.428
inactive: erlotinib -0.068 | [1] 0.062 | [2] 0.16 | [3] -0.041 | [4] 0.032 | [5] 0.03 | [6] 0.114 | [7] -0.023 | [8] -0.067 | [9] -0.003 | IRAK-1-4 Inhibitor I 0.008 | ibrutinib -0.012 | [10] -0.079 | ralimetinib 0 | [11] 0.106 | [13] -0.082 | pinometostat -0.071 | [14] 0.003 | [15] 0.204

CETN3 (UniProt O15182)
Chain of UniProt O15182 (O15182 whole entry, looked up): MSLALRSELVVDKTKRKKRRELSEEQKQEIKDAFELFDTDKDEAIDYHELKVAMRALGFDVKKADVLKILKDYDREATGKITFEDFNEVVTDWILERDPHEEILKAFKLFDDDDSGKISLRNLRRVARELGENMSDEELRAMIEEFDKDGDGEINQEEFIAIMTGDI
inactive: erlotinib -0.098 | [1] 0.009 | [2] -0.065 | [3] -0.022 | [4] 0.027 | [5] 0.077 | [6] -0.12 | [7] -0.055 | [8] 0.041 | [9] -0.125 | IRAK-1-4 Inhibitor I 0.031 | ibrutinib -0.022 | [10] -0.006 | ralimetinib -0.075 | [11] 0.035 | [12] -0.038 | [13] 0.039 | pinometostat 0.016 | [14] -0.002 | [15] -0.18

CD55 isoform 7 (UniProt P08174)
Chain of UniProt P08174 (P08174 whole entry, looked up): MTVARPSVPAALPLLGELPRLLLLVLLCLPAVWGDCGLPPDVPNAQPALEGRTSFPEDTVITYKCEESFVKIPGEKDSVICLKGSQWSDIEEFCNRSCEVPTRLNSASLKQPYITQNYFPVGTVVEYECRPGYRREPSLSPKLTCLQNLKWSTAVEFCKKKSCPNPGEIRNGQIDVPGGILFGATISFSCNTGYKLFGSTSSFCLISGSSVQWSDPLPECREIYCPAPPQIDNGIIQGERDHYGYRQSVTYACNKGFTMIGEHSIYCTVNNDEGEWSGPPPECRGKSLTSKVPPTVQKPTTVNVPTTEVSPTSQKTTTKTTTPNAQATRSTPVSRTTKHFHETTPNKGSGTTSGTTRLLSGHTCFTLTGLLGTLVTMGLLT
inactive: erlotinib -0.065 | [1] -0.002 | [2] -0.031 | [3] 0.036 | [4] -0.121 | [5] -0.015 | [6] 0.011 | [7] -0.062 | [8] -0.079 | [9] 0.008 | IRAK-1-4 Inhibitor I -0.043 | ibrutinib 0.071 | [10] -0.008 | ralimetinib 0.016 | [11] 0.037 | [12] 0.155 | [13] -0.012 | pinometostat 0.019 | [14] 0.02 | [15] -0.054

CCDC82 (UniProt Q8N4S0)
Chain of UniProt Q8N4S0 (Q8N4S0 whole entry, looked up): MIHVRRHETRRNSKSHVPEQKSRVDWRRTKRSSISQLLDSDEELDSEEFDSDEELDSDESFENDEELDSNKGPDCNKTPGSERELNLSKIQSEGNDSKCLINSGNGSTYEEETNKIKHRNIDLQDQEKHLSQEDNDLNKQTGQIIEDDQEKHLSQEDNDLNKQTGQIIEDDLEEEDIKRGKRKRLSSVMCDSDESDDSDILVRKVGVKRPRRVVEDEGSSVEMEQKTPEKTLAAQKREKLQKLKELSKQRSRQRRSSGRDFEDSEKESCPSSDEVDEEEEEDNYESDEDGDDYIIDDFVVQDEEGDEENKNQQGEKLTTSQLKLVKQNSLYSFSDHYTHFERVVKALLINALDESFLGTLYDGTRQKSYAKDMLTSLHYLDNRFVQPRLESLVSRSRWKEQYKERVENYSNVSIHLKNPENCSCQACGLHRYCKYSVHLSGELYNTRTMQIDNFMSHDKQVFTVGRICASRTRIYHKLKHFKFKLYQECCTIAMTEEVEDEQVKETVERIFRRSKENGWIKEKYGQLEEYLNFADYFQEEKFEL
inactive: erlotinib -0.08 | [1] 0.035 | [2] 0.011 | [3] -0.026 | [4] -0.01 | [5] 0.046 | [6] -0.022 | [7] -0.092 | [8] -0.004 | [9] 0.022 | IRAK-1-4 Inhibitor I -0.041 | ibrutinib 0.022 | [10] -0.07 | ralimetinib -0.023 | [11] 0.012 | [12] 0 | [13] 0.028 | pinometostat -0.019 | [14] 0.108
active: [15] -0.65

C4A (UniProt P0C0L4)
Chain of UniProt P0C0L4 (P0C0L4 whole entry, looked up): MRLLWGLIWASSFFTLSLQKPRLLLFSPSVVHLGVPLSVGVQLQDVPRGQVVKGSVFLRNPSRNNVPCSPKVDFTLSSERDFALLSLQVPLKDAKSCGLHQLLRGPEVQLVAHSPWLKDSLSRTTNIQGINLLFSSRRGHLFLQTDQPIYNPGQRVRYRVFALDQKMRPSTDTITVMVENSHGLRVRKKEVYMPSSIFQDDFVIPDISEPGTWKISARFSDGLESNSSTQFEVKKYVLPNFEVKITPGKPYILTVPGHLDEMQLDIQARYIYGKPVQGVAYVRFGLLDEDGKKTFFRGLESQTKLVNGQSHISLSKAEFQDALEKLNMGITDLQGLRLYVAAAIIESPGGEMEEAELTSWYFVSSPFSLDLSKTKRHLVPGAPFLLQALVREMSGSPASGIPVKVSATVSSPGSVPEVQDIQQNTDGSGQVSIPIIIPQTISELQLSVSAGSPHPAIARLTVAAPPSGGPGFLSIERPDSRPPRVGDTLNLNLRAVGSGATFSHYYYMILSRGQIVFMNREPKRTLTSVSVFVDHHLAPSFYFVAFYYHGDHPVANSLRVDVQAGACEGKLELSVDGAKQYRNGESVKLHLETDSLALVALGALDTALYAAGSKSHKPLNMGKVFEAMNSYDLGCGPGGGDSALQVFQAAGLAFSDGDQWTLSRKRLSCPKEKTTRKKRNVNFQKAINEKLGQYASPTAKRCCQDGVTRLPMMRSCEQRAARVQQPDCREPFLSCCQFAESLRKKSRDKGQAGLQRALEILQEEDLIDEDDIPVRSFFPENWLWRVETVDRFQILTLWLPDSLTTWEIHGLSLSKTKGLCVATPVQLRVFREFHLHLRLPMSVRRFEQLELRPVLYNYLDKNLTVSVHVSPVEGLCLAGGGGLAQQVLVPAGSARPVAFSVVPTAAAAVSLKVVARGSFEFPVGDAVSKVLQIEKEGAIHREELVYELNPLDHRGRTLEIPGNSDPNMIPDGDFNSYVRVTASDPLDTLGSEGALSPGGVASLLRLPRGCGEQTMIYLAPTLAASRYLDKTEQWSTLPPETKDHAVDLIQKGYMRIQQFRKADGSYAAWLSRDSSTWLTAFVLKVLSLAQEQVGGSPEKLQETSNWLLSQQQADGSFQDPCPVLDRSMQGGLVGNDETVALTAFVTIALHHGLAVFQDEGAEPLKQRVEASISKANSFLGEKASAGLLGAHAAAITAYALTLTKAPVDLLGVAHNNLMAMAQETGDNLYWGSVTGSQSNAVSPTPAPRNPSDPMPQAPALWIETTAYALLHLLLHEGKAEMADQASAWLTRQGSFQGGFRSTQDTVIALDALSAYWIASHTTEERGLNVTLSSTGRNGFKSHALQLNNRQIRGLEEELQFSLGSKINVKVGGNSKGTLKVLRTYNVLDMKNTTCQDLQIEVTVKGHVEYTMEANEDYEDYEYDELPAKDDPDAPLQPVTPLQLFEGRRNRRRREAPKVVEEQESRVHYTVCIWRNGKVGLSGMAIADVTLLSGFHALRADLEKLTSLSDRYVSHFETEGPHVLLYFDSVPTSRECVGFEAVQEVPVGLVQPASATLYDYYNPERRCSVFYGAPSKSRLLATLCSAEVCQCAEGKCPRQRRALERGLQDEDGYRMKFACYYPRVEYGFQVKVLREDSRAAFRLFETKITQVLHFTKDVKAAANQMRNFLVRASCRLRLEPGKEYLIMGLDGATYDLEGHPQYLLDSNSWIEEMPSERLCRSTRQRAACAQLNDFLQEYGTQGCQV
inactive: erlotinib -0.117 | [1] -0.05 | [2] 0.024 | [3] 0.078 | [4] 0.12 | [5] -0.032 | [6] 0.002 | [7] -0.132 | [8] 0.072 | [9] 0.104 | IRAK-1-4 Inhibitor I 0.017 | ibrutinib 0.08 | [10] -0.01 | ralimetinib -0.083 | [11] 0.226 | [12] 0.111 | [13] 0.01 | pinometostat -0.11 | [14] 0.086 | [15] -0.192

CHAMP1 (UniProt Q96JM3)
Chain of UniProt Q96JM3 (Q96JM3 whole entry, looked up): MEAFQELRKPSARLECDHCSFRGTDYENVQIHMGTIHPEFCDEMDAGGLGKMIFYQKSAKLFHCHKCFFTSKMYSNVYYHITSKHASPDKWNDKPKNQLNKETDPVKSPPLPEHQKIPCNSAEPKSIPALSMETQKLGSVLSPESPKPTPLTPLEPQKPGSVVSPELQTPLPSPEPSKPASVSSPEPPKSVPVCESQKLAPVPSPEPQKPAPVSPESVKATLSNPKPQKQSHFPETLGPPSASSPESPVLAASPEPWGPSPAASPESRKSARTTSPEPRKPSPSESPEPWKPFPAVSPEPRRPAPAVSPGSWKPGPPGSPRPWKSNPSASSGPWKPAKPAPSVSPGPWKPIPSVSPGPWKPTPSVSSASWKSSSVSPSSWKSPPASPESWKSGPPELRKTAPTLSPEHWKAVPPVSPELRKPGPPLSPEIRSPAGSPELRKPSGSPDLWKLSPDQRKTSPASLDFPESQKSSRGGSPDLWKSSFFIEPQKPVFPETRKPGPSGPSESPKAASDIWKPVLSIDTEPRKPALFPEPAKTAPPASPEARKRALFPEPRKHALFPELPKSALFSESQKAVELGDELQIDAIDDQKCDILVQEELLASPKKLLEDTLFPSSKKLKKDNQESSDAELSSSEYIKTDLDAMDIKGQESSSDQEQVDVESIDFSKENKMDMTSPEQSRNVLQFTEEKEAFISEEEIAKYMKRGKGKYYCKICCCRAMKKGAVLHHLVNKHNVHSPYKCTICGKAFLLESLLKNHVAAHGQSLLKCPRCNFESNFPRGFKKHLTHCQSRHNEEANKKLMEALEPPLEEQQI
active: [15] -0.23
inactive: erlotinib 0.083 | [1] 0.004 | [2] 0.075 | [3] 0.03 | [4] 0.023 | [5] 0.014 | [6] -0.01 | [7] -0.06 | [8] 0.004 | [9] 0.064 | IRAK-1-4 Inhibitor I 0.047 | ibrutinib 0.066 | [10] -0.207 | ralimetinib 0.033 | [11] -0.036 | [12] -0.047 | [13] -0.015 | pinometostat 0.034 | [14] 0.004

CDKN2AIP (UniProt Q9NXV6)
Chain of UniProt Q9NXV6 (Q9NXV6 whole entry, looked up): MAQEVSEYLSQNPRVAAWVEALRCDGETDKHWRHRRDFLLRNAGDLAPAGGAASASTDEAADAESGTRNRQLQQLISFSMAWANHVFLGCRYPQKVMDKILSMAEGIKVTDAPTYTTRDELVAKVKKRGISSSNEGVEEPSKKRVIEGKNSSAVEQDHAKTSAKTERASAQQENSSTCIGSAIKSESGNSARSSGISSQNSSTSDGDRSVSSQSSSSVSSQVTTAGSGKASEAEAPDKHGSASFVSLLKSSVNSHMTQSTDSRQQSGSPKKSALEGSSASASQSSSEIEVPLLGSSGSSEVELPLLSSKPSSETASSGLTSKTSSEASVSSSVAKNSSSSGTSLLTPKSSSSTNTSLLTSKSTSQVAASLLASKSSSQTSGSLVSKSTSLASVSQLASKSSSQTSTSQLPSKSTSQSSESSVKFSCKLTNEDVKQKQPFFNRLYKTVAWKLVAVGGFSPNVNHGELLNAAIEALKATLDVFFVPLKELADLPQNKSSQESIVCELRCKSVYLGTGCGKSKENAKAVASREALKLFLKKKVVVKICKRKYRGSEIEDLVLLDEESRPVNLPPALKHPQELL
active: [15] 0.241
inactive: erlotinib 0.017 | [1] -0.018 | [2] 0 | [3] 0.056 | [4] 0.018 | [5] 0.009 | [6] 0.036 | [7] 0.007 | [8] -0.006 | [9] -0.021 | IRAK-1-4 Inhibitor I -0.057 | ibrutinib 0.039 | [10] 0.062 | ralimetinib 0.059 | [11] 0.01 | [12] 0.056 | [13] -0.04 | pinometostat 0.032 | [14] -0.056

CA8 (UniProt P35219)
inactive: erlotinib -0.045 | [1] 0.051 | [2] 0.092 | [3] -0.017 | [4] 0.054 | [5] 0.019 | [6] 0.118 | [7] -0.02 | [8] -0.054 | [9] 0.011 | IRAK-1-4 Inhibitor I 0.027 | ibrutinib 0.004 | [10] -0.091 | ralimetinib 0.033 | [11] -0.036 | [12] -0.056 | [13] 0.011 | pinometostat -0.008 | [14] -0.021 | [15] -0.046

CHCHD1 (UniProt Q96BP2)
inactive: erlotinib -0.034 | [1] -0.007 | [2] -0.048 | [3] 0.027 | [4] -0.135 | [5] -0.003 | [6] -0.057 | [7] 0.039 | [8] 0.022 | [9] -0.091 | IRAK-1-4 Inhibitor I -0.071 | ibrutinib 0.119 | [10] -0.009 | ralimetinib -0.117 | [11] 0.026 | [12] -0.027 | [13] 0.037 | pinometostat -0.021 | [14] 0.08 | [15] -0.19

CIZ1 (UniProt Q9ULV3)
active: [15] -0.248
inactive: erlotinib 0.002 | [1] 0.024 | [2] 0.032 | [3] 0.069 | [4] 0.009 | [5] 0.083 | [6] -0.092 | [7] -0.085 | [8] 0.034 | [9] -0.016 | IRAK-1-4 Inhibitor I 0.013 | ibrutinib -0.03 | [10] -0.044 | ralimetinib 0.056 | [11] -0.056 | [12] 0.035 | [13] 0.053 | pinometostat -0.02 | [14] -0.02

CHST11 (UniProt Q9NPF2)
Chain of UniProt Q9NPF2 (Q9NPF2 whole entry, looked up): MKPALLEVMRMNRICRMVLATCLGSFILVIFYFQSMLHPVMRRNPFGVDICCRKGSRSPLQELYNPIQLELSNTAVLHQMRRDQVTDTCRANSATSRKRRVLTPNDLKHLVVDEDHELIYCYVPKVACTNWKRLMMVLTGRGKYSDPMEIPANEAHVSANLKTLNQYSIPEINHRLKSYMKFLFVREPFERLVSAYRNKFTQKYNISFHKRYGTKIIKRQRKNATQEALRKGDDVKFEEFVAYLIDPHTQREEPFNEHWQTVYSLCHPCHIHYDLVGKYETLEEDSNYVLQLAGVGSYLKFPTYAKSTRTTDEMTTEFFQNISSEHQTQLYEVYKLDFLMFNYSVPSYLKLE
inactive: erlotinib -0.061 | [1] 0.082 | [2] 0.046 | [3] -0.054 | [4] -0.118 | [5] 0.007 | [6] 0.161 | [7] 0.057 | [8] 0.002 | [9] -0.067 | IRAK-1-4 Inhibitor I -0.002 | ibrutinib -0.032 | [10] 0.063 | ralimetinib -0.406 | [11] 0.057 | [12] -0.257 | [13] -0.17 | pinometostat 0.084 | [14] -0.006 | [15] -0.058

C19orf53 (UniProt Q9UNZ5)
inactive: erlotinib -0.161 | [1] -0.216 | [2] -0.52 | [3] 0.079 | [4] -0.129 | [5] -0.011 | [6] -0.024 | [7] -0.028 | [8] 0.053 | [9] -0.176 | IRAK-1-4 Inhibitor I -0.136 | ibrutinib 0.031 | [10] 0.12 | ralimetinib 0.201 | [11] 0.043 | [12] 0.013 | [13] 0.126 | pinometostat 0.32 | [14] 0.079 | [15] -0.546
